# CYP2C9 activ: CYP2C9 (human) activation. recombinant CYP2C9, luciferin-H conversion, luminescence; active compounds read high; factor 1 = untreated enzyme, 0 = blocked. P11712. activation factor at 5 µM. 96,000 tested, 1.4% active;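 active = activation factor of 2 or more for CYP2C9 at a 5 µM dose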;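 also: 0 = sulfaphenazole-blocked wells and 1 = vehicle-only wells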
# CYP2C9 inh: blocks human cytochrome P450 2C9. P11712. CYP2C9 Supersomes, luciferin-H conversion, luminescence. inhibition, % at 5 µM. 96,000 tested, 20% active;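 active = blocking of liver enzyme CYP2C9 beyond about 50% at 5 µM, limit read from the data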
# CYP2C19 inhib: blocks human cytochrome P450 2C19; AID 778; P33261; CYP2C19 Supersomes, luciferin-H EGE luminescence, 30 min; 96,000 tested, 21% active; inhibition, % at 5 µM;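 active = CYP2C19 inhibition above a set limit at 5 µM in the primary screen, cut at about 50% in these data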;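 also: plate controls were negative control wells for no effect and 2.5 mM tranylcypromine positive control for full effect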
# Target sequence (P33261 whole entry, looked up): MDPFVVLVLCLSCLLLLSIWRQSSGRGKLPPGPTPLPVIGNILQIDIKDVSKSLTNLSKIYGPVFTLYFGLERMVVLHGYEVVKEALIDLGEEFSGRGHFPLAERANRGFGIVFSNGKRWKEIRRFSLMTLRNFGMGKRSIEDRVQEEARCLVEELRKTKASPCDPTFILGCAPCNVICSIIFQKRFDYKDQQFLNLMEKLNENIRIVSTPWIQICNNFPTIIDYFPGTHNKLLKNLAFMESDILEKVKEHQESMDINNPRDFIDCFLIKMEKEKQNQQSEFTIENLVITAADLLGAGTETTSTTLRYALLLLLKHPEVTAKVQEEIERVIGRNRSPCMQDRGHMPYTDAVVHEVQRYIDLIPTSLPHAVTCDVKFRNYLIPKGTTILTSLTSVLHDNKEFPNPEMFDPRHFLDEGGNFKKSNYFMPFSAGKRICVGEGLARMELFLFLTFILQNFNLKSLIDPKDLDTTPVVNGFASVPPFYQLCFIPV
# DAT uptake mod: human DAT dopamine uptake with cocaine, either direction | Q01959 | LLC-PK1 hDAT cells, [14C]-dopamine uptake with cocaine IC80; actives deviate in either direction | B-score at 10 µM | 110,000 tested, 1.3% active | AID 449768;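 active = Z score or B-score, a plate-position-corrected score, falls beyond the plate's 99.7% confidence bounds, in either direction; inactive = both scores lie inside the 99.7% bounds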;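 also: scored against the spread of the other compound wells on the same plate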
# CYP2C19 activ: activators of human cytochrome P450 2C19. P33261. recombinant CYP2C19, luciferin-H EGE luminescence; active compounds read high; 0 = fully inhibited enzyme, 1 = untreated enzyme. activation factor at 5 µM. 96,000 tested, under 10 active;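 active = activation factor of at least 2 at 5 µM in the primary screen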;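 also: 0 = wells with 2.5 mM tranylcypromine and 1 = vehicle-only wells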
# D1 mod: allosteric modulators of human D1 dopamine receptor. P21728. HEK293 D1, CRE-luciferase, dopamine EC30 potentiation; actives deviate in either direction. B-score at 10 µM. 58,000 tested, 5.9% active. AID 641;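 active = luminescence count or its row- and column-corrected plate score outside the 99.7% band of the plate's sample wells, on either side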
# * = called active by the depositor; x = not tested or not shown. In the library only some 28% were active in any assay of this set; here they are far more common.
SMILES,CYP2C9 activ,CYP2C9 inh,CYP2C19 inhib,DAT uptake mod,CYP2C19 activ,D1 mod
Cc1cccc2cc(CN(Cc3ccco3)C(=O)NC3CCCCC3)c(=O)[nH]c12,0.3,74*,70*,2.4*,0.3,0.66
COc1ccc(-c2cc(C(F)(F)F)n3nc(C(=O)NCc4ccco4)cc3n2)cc1,0.8,15,33,1,0.7,0.055
O=S(=O)(c1cccc(Cl)c1Cl)N1CCCCC1,2.7*,-170,83*,-0.085,0.2,0.067
CCOC(=O)CN1CC23C=CC(O2)C(C(=O)Nc2ccc(C(C)=O)cc2)C3C1=O (stereo not drawn),0.9,5,-10,-0.94,1.1,0.61
COc1ccccc1NC(=O)N(Cc1ccco1)Cc1cc2cccc(C)c2[nH]c1=O,0.2,82*,90*,1.2,0.1,-0.0021
CCCCNC(=S)NNC(=O)c1nn(C)cc1Cl,x,x,x,-0.19,x,x
CCOc1cc(C(=O)Nc2cccc3ncccc23)cc(OCC)c1OCC,0.8,16,11,1,0.9,x
COc1ccc(N(Cc2ccccc2)S(=O)(=O)c2cccc(C(=O)NC3=NCCS3)c2)cc1,0,97*,71*,1.4,0.3,x
CCOC(=O)c1c(C)[nH]c(C(=O)OCC(=O)N2c3ccccc3CC2C)c1C (stereo not drawn),1,-4,-8,-0.48,1.1,1.5
Nc1ccc2nc(SCc3ccc([N+](=O)[O-])cc3)sc2c1,0.4,59*,97*,x,0,x
COc1ccc(C(=O)CSc2nn3c(=O)c(C(C)(C)C)nnc3s2)cc1,0.7,27,14,-0.64,0.9,-0.15
COC(=O)c1ccc(Sc2ccc(C)cc2)c(N)c1,0.7,31,35,-0.78,0.6,0.59
Cc1nc2ncnn2c(C)c1Cc1ccc(Cl)cc1,0.3,73*,95*,-0.27,0,x
CCC(Oc1ccccc1)C(=O)Nc1nc2c(s1)C(=O)CC(C)(C)C2 (stereo not drawn),0.5,54*,12,0.36,0.9,x
CC1(C)CC(=O)C2=C(C1)NC(=O)CC2c1ccc(N(CCC#N)CCC#N)cc1 (stereo not drawn),1.1,-8,-7,-0.08,1.1,x
O=C1CC(=O)N(CCc2ccc(F)cc2)C(=O)N1,0.9,14,0,1.2,1,x
CC#CCN(CC#CC)S(=O)(=O)c1ccc(-n2cnnn2)c(OC)c1,0.9,13,84*,-0.39,0.2,-0.36
CCCCCCNC(=O)Nc1ccccc1,0.4,56*,96*,-1.1,0,-0.53
NC(=O)C1CC(=O)N(Cc2ccc3c(c2)OCO3)C(=Nc2ccccc2)S1 (stereo not drawn),0.5,52*,96*,-1.2,0,-0.81
Cc1cccc(N(C)C(=O)COc2cc(=O)n(C)c3ccccc23)c1,1,3,26,-0.051,0.7,-0.6
COc1cc(C(=O)Nc2nc3ccccc3s2)ccc1OCc1c(C)noc1C,0.6,45,2,-1.9,1,x
COc1cc(C)c(CNc2cccc(C)c2)cc1C,0.3,71*,93*,-1.7,0.1,x
C=CCN(CC=C)C(=S)NC(=O)c1ccc(OC)c(Br)c1,0.9,11,74*,0.033,0.3,x
Cc1ccc(SCC(=O)O/N=C(\N)c2ccc([N+](=O)[O-])cc2)cc1,1,-2,7,-0.65,0.9,x
O=C(COC(=O)c1cc(S(=O)(=O)N2CCOCC2)ccc1O)NCC1CCCO1 (stereo not drawn),0.9,8,5,-0.27,1,-0.42
SMILES,CYP2C9 activ,CYP2C9 inh,CYP2C19 inhib,DAT uptake mod,CYP2C19 activ,D1 mod
N#C/C(=C/N1CCOCC1)c1ccccc1,0.8,19,53*,-0.42,0.5,1.1
CCC(CC)C(=O)Nc1cccc(C(=O)NCc2ccco2)c1,0.7,33,23,-0.16,0.8,x
Cc1ccc(-c2csc(=S)n2CC(=O)OCC(=O)NCc2ccco2)cc1,0.4,56*,28,0.16,0.7,-1.9
CCn1c(C(C)NC(=O)Cc2ccccc2)nc2ccccc21 (stereo not drawn),1.1,-9,35,1.4,0.7,-0.28
NC(=O)CC(NC(=O)c1cccc(Br)c1)c1ccc(N2CCC(N3CCCC3)CC2)c([N+](=O)[O-])c1 (stereo not drawn),x,x,x,-0.9,x,x
O=C(O)CCc1ccc(-c2cccs2)n1-c1ccc(C(=O)O)cc1,2*,-103,-12,0.27,1.1,-0.38
CC(Oc1ccccc1)C(=O)NC1CC(C)(C)NC(C)(C)C1 (stereo not drawn),1.1,-6,-11,-0.71,1.1,0.094
CCOC(=O)c1sc2nc(CC(=O)OC)nc(NCc3ccc(Cl)cc3)c2c1C,0.9,7,7,-0.099,0.9,x
Cc1nc2nc(Cc3ccccc3)[nH]n2c(=O)c1Cl,0.3,69*,-14,0.75,1.1,-0.028
CC1=CC(C)(C)N(C(=O)CSc2nnc(N)s2)c2c(C)cc(C)cc21,0.5,50*,60*,-1.5,0.4,x
Cc1nnc(NC(=O)CSCc2ccccc2)s1,0.9,13,2,-1.4,1,x
O=C(CSc1ncc(-c2ccccc2)[nH]1)Nc1cccc(O)c1,0.8,21,62*,0.53,0.4,x
CCOC(=O)C1=C(NC(=S)NC(=O)c2ccccc2)c2ccccc2CC1C(C)C (stereo not drawn),0.2,77*,41,-0.38,0.6,x
O=C1CCCCCN1CP(=O)(O)CN1CCOCC1,1,2,2,x,1,-0.25
O=C(NCC1CC1)c1onc(CSc2ccncc2)c1C(=O)NCC1CC1,x,x,x,0.21,x,x
Cc1[nH]nc2c1/C(=N/O)CC(c1ccccc1)C2 (stereo not drawn),0.6,45,74*,0.027,0.3,x
Cc1n[nH]c(C)c1S(=O)(=O)N1CCCC(C(=O)NC2CCCCC2)C1 (stereo not drawn),x,x,x,x,x,-0.16
Cc1ccc(-c2nc3ccccc3[nH]2)s1,0.7,33,40,1.5,0.6,-2.1
O=C(CN1CCSCC1)c1c[nH]c2ccccc12,0.6,37,64*,-0.14,0.4,x
CN(C)c1ccc(/C=[N+](\[O-])C2SC(=S)N(C)C2(C)C)cc1 (stereo not drawn),1.2,-17,-16,-0.48,1.2,-0.57
c1cncc(-c2nc(-c3cccs3)cs2)c1,0.7,27,70*,-0.42,0.3,x

# Bioassay records (PubChem)
